According to PubChem BioAssay (NCATS):
Records with an inconclusive call do not appear. The source made the active and inactive calls. The call rests on the fitted dose curve; in most records, active means well fitted curve in the direction sought with a large enough effect; inconclusive means small, poorly fitted or top-dose-only effect, or another doubt; inactive means no such curve, though single readings can be large; an effect the other way counts as inactive or inconclusive.

Key:
[1] = qHTS to identify inhibitors of the type 1 interferon - major histocompatibility complex class I in skeletal muscle: primary screen against the NCATS Mechanism Interrogation Plate v5.0 (MIPE) Libary (AID 1347411); further: nearly all actives have a fitted effect of over 65% in size; further: potency means the concentration at half of the fitted maximal effect
Outline: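 Luminescence from CRISPR HiBit-tagged endogenous HLA-B in human myoblasts reported MHC class I level after 24 h of IFN-beta (4 ng/ml) plus compound. Compounds ran as 11-point 1:3 series, top 46 uM final.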

[2] = biological target: Endonuclease 4 (Escherichia coli (strain K12)) (UniProt P0A6C1); test: Counterscreen for APE1 Inhibitors: qHTS Validation Assay for Inhibitors of Endonuclease IV (AID 1708)
Outline: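 Enzyme (2 nM) + compound, 15 min RT; add 50 nM TAMRA/BHQ-2 THF-site dsDNA; kinetic read ex525/em598, 3 reads/60 s; activity = read 3 − read 1. Buffer Tris pH 7.5, 50 mM NaCl, 2 mM MgCl2, DTT, Tween-20.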

[3] = qHTS for differential inhibitors of proliferation of Plasmodium falciparum line 3D7 (AID 1876); further: potency means the concentration at half of the fitted maximal effect
[4] = qHTS for differential inhibitors of proliferation of Plasmodium falciparum line D10 (AID 1877);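 further: parasites grown with compound for 72 h before DNA staining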; further: potency means the concentration at half of the fitted maximal effect
[5] = qHTS for differential inhibitors of proliferation of Plasmodium falciparum line W2 (AID 1883); conditions: Potency: Plasmodium falciparum W2 proliferation inhibition;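 further: parasites grown with compound for 72 h before lysis and staining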; further: potency means the concentration at half of the fitted maximal effect
[6] = qHTS for differential inhibitors of proliferation of Plasmodium falciparum line HB3 (AID 1886); conditions: Potency: Plasmodium falciparum HB3 proliferation inhibition;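 further: parasites grown with compound for 72 h before SYBR Green readout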; further: potency means the concentration at half of the fitted maximal effect
[7] = biological target: Ferritin light chain (Equus caballus) (UniProt P02791); test: qHTS Validation Assay for Identification of Novel General Anesthetics (AID 2323); further: series mostly up to about 77 µM
Ferritin light chain (Equus caballus), sequence (P02791 2-175 limits assumed): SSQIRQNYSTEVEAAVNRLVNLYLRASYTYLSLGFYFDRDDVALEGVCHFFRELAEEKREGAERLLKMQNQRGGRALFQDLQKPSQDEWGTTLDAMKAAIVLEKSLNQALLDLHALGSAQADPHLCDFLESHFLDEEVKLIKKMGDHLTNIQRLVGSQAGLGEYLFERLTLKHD
Outline: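 Normalized fluorescence response, scaled between free 1-AMA and 1-AMA/apoferritin complex, fitted to a four-parameter Hill equation for concentration-effect values. Binding mix: 10 uM horse-spleen apoferritin, 50% saturated 1-AMA in PBS; read 380/535 nm after 10 min.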

[8] = Quantitative high throughput screen for delayed death inhibitors of the malarial parasite plastid, 96 hour incubation (AID 488745); further: series mostly up to about 29 µM; nearly all actives have a fitted effect of over 70% in size
Outline: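 Decreased firefly luciferase luminescence indicates inhibited growth of reporter-integrated P. falciparum after two generations (96 h, 37 C, 5% CO2). Infected erythrocytes at 0.1% parasitemia, 2% hematocrit, in Albumax-supplemented RPMI 1640.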

[9] = Quantitative high throughput screen for delayed death inhibitors of the malarial parasite plastid, 48 hour incubation (AID 488752); further: nearly all actives have a fitted effect of over 65% in size; further: potency means the concentration at half of the fitted maximal effect
Outline: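 One-generation (48 h) growth assay: a decrease in luciferase signal from an integrated reporter in P. falciparum-infected red cells (0.1% parasitemia, 2% hematocrit) after compound exposure at 37 C indicates parasite inhibition.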

[10] = biological target: Voltage-gated inwardly rectifying potassium channel KCNH2 (Homo sapiens) (UniProt Q12809); test: qHTS Assay for Small Molecule Inhibitors of the Human hERG Channel Activity (AID 588834);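 further: top concentration of the series differs between compounds; lower thallium flux fluorescence means stronger hERG block; nearly all actives have a fitted effect of over 50% in size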
Voltage-gated inwardly rectifying potassium channel KCNH2 (Homo sapiens), sequence (Q12809 whole entry, looked up): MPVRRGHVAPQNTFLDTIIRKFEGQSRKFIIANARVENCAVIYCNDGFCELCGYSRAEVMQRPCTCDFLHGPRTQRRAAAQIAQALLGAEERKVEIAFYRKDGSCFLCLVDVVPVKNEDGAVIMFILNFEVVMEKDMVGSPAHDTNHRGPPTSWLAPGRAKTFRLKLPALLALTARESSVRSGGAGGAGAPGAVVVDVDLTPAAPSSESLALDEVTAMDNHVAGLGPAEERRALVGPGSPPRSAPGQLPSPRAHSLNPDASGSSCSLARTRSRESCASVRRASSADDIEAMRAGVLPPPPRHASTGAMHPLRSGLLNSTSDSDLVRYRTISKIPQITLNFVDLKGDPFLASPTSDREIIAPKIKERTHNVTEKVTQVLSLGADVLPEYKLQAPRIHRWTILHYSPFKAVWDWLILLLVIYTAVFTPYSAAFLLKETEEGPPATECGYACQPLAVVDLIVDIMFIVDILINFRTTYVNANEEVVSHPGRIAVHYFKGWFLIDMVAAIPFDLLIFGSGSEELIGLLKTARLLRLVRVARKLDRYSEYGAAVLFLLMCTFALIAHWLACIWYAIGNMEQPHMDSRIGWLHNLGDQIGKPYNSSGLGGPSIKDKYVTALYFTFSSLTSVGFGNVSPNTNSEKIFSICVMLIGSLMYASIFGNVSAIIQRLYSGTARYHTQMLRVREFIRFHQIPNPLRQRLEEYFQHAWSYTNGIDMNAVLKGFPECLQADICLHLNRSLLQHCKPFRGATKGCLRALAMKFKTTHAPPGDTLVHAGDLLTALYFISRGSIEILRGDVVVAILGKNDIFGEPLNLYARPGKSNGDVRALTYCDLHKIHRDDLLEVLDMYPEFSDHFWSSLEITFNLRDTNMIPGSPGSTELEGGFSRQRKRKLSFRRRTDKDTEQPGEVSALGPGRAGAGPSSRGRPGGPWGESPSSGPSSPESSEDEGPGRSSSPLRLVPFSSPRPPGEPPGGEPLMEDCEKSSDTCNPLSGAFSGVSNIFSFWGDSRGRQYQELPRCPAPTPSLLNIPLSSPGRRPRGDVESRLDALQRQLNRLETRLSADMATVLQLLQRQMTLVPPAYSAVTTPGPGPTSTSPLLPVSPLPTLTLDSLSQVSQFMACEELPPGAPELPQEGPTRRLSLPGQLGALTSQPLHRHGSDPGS
Outline: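 Homogeneous FluxOR thallium flux assay using hERG-expressing U2OS cells (BacMam). Compound treatment about 10 minutes preceded stimulation; reduced fluorescence taken as channel block.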

Measured: Potency

C[C@@]12OC(=O)[C@]1([C@@H](O)[C@@H]1C=CCCC1)NC(=O)[C@@H]2CCCl
active: [1] 0.0294 µM

CN1C(=O)[C@@H](NC(=O)[C@H](CCC(F)(F)F)[C@H](CCC(F)(F)F)C(N)=O)N=C(c2ccccc2)c2ccccc21
inactive: [1]

CC(C)(O)/C=C\C(=O)[C@](C)(O)[C@H]1[C@H](O)C[C@]2(C)[C@@H]3CC=C4[C@@H](C=C(O)C(=O)C4(C)C)[C@]3(C)C(=O)C[C@@]12C
active: [1] 3.3 µM

Cn1c(COP(=O)(NCCBr)NCCBr)cnc1[N+](=O)[O-]
inactive: [1]

O=C(O)CNC(=O)C1C(=O)N(C2CCCCC2)C(=O)N(C2CCCCC2)C1=O
inactive: [1]

C[C@]12COC(=O)C[C@@H]1CC[C@@H]1[C@@H]2CC[C@@]2(C)[C@H]1CC[C@]2(C)O
inactive: [1]

COC[C@H]1OC(=O)c2coc3c2[C@@]1(C)C1=C(C3=O)[C@@H]2CC[C@H](O)[C@@]2(C)C[C@H]1OC(C)=O
inactive: [1]

CCCN1CCC[C@@H](c2cccc(C#N)c2)C1
active: [5] 11.2 µM
not listed: [1]
inactive: all other assays above

N#CC(=Cc1ccc(O)c(O)c1)C(N)=S
inactive: [2] | [4] | [8] | [9] | [10]

NNCc1cccc(O)c1
inactive: [2] | [7] | [10]
active: [3] 12.6 µM | [4] 14.1 µM | [5] 12.6 µM | [6] 14.1 µM | [9] 7.38 µM

NC(Cn1ccc(=O)[nH]c1=O)C(=O)O (centres undefined)
not listed: [1]
inactive: all other assays above

C=CCN1CC[C@@]2(C)c3cc(O)ccc3CC1[C@@H]2C
active: [4] 12.6 µM | [5] 6.31 µM
inactive: [2] | [7] | [8] | [9] | [10]

CN1CCC23CCCC[C@H]2C1Cc1ccc(O)cc13 (some centres undefined)
active: [5] 1.58 µM
not listed: [1] | [2] | [10]
inactive: all other assays above

COc1ccc2c(c1O)-c1cccc3c1C(C2)N(C)CC3 (centres undefined)
inactive: [2] | [7] | [8]
active: [3] 10 µM | [4] 14.1 µM | [5] 7.94 µM | [6] 12.6 µM
